According to the supplement of paper PMC11732987, “Enantioselective OTUD7B fragment discovery through chemoproteomics screening and high-throughput optimisation” (Communications Chemistry, 2025):

Legend:
Experiment in all cases: log2 ratio of Biotin-Ahx-Ub-VS probe labelling (fragment/DMSO); higher = less target engagement (more negative = stronger competition), active = hit call of the paper (q ≤ 0.05, log2 ratio ≤ -1)
Conditions in all cases: compound concentration: 200 uM; treatment time: 3 h
USP34 = USP34 (UniProt Q70CQ2)
Procedure, shortened: (§1)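 HEK293T lysate, 495 µg per sample in Tris/CHAPS/IGEPAL buffer with protease inhibitors, was treated in triplicate with fragment at 200 µM or vehicle for 3 h and then with Biotin-Ahx-Ub-VS at 0.5 µM final for 1 h. Labelled DUBs were NeutrAvidin-enriched, digested with LysC and trypsin, and run by diaPASEF LC-MS/MS. Spectronaut label-free quantities were global-median-normalised, and values are average log2 fragment/vehicle ratios by unpaired t-test on proteins with ≥2 unique peptides.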

USP36 = biological target: T1, USP36 (UniProt Q9P275)
T1 sequence (whole entry): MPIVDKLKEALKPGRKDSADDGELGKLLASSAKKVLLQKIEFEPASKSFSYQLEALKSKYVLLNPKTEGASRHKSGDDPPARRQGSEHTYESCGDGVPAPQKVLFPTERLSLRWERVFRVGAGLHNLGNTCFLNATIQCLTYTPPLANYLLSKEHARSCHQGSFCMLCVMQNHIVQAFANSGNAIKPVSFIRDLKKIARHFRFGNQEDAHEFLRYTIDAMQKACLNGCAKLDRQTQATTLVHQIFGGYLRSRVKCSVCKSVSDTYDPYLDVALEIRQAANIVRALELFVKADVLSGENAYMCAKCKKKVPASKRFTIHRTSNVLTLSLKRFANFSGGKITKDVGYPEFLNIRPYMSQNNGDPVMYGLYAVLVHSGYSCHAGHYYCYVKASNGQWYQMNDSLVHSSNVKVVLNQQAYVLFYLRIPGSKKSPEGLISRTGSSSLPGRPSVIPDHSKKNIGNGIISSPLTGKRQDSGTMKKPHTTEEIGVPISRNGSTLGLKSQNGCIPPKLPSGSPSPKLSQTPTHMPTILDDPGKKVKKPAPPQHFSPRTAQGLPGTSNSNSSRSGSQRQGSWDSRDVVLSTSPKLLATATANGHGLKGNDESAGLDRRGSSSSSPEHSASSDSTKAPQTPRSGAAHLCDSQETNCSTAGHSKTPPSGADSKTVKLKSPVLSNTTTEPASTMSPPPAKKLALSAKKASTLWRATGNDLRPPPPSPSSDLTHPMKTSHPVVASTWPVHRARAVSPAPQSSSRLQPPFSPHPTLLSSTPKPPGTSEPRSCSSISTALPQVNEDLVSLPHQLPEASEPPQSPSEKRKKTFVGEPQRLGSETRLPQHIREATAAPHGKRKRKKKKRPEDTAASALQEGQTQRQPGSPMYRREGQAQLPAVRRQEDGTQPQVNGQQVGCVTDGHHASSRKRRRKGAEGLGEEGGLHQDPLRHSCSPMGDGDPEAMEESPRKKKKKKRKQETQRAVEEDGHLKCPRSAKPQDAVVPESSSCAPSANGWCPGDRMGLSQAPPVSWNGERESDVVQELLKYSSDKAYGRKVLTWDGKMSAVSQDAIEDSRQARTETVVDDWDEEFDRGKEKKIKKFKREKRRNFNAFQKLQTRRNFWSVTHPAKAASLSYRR
Procedure, shortened: as §1

USP38 = biological target: T2, USP38 (UniProt Q8NB14)
T2 sequence (whole entry): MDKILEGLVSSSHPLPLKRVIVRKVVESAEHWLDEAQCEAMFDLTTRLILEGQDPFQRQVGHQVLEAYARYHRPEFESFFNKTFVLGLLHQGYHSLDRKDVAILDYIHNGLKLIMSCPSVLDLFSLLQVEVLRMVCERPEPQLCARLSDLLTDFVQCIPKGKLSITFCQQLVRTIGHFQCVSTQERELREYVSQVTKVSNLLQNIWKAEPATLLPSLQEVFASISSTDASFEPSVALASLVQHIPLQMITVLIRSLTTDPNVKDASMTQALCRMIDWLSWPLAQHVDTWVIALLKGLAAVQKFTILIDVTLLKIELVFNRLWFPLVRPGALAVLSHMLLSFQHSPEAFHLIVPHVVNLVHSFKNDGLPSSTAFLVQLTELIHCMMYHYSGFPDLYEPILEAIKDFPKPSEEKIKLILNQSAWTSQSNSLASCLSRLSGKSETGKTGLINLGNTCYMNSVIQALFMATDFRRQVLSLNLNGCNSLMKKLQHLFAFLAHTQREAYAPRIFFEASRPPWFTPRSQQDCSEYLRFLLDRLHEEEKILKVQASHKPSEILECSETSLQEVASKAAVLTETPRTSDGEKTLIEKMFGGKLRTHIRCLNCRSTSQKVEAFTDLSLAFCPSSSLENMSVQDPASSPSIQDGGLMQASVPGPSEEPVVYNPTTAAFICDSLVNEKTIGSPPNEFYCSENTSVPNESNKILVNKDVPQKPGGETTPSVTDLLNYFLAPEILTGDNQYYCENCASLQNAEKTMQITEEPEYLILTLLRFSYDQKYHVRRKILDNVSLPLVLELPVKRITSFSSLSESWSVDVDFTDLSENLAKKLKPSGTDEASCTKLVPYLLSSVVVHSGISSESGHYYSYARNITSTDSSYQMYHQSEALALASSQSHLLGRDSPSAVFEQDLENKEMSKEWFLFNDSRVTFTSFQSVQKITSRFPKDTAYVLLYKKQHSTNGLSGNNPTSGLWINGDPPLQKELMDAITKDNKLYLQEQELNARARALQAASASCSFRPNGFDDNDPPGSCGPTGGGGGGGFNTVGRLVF
Procedure, shortened: as §1

USP39 = biological target: T3, USP39 (UniProt Q53GS9)
T3 sequence (whole entry): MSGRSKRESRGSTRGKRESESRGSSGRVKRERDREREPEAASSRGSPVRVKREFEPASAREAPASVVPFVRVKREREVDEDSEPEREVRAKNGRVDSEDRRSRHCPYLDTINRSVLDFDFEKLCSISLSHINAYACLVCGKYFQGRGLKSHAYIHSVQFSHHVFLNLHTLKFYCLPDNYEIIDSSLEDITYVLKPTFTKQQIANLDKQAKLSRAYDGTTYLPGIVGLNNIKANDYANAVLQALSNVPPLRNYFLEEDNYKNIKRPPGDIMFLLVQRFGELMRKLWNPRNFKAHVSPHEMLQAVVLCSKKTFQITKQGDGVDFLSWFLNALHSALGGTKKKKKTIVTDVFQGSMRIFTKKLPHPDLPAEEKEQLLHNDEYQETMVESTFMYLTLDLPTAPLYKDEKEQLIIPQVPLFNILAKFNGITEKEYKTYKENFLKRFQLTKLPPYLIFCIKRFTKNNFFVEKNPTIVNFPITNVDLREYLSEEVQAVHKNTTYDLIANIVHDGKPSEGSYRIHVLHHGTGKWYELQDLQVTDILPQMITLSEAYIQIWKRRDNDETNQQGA
Procedure, shortened: as §1

USP4 = biological target: T4, USP4 (UniProt Q13107)
T4 sequence (whole entry): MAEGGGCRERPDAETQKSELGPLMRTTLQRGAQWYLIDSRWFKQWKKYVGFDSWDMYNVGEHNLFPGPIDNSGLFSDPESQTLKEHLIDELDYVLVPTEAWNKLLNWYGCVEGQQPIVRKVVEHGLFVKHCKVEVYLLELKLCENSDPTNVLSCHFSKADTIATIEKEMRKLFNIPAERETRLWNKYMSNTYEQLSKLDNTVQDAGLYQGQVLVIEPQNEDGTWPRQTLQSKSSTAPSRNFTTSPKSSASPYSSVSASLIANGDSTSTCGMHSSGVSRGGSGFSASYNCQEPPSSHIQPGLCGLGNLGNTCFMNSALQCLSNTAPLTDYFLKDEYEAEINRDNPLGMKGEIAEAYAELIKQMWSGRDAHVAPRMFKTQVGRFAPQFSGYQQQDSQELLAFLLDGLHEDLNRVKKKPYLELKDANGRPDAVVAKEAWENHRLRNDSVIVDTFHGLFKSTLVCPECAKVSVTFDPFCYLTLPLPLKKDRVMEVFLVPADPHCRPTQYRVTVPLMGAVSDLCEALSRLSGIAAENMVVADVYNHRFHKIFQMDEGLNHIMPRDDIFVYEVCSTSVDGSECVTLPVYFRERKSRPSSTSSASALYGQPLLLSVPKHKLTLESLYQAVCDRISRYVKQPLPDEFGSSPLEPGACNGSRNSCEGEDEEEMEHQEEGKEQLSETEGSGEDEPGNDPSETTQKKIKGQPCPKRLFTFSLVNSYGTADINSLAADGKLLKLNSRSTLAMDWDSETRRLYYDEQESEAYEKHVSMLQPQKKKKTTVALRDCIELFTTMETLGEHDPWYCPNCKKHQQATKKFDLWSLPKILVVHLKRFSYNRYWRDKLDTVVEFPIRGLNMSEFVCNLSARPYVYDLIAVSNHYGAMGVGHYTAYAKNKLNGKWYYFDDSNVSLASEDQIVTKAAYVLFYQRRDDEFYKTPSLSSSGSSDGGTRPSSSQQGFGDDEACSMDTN
Procedure, shortened: as §1

Measured: log2 ratio of Biotin-Ahx-Ub-VS probe labelling

Sequence of USP34 (Q70CQ2 whole entry, the tested form may be a part): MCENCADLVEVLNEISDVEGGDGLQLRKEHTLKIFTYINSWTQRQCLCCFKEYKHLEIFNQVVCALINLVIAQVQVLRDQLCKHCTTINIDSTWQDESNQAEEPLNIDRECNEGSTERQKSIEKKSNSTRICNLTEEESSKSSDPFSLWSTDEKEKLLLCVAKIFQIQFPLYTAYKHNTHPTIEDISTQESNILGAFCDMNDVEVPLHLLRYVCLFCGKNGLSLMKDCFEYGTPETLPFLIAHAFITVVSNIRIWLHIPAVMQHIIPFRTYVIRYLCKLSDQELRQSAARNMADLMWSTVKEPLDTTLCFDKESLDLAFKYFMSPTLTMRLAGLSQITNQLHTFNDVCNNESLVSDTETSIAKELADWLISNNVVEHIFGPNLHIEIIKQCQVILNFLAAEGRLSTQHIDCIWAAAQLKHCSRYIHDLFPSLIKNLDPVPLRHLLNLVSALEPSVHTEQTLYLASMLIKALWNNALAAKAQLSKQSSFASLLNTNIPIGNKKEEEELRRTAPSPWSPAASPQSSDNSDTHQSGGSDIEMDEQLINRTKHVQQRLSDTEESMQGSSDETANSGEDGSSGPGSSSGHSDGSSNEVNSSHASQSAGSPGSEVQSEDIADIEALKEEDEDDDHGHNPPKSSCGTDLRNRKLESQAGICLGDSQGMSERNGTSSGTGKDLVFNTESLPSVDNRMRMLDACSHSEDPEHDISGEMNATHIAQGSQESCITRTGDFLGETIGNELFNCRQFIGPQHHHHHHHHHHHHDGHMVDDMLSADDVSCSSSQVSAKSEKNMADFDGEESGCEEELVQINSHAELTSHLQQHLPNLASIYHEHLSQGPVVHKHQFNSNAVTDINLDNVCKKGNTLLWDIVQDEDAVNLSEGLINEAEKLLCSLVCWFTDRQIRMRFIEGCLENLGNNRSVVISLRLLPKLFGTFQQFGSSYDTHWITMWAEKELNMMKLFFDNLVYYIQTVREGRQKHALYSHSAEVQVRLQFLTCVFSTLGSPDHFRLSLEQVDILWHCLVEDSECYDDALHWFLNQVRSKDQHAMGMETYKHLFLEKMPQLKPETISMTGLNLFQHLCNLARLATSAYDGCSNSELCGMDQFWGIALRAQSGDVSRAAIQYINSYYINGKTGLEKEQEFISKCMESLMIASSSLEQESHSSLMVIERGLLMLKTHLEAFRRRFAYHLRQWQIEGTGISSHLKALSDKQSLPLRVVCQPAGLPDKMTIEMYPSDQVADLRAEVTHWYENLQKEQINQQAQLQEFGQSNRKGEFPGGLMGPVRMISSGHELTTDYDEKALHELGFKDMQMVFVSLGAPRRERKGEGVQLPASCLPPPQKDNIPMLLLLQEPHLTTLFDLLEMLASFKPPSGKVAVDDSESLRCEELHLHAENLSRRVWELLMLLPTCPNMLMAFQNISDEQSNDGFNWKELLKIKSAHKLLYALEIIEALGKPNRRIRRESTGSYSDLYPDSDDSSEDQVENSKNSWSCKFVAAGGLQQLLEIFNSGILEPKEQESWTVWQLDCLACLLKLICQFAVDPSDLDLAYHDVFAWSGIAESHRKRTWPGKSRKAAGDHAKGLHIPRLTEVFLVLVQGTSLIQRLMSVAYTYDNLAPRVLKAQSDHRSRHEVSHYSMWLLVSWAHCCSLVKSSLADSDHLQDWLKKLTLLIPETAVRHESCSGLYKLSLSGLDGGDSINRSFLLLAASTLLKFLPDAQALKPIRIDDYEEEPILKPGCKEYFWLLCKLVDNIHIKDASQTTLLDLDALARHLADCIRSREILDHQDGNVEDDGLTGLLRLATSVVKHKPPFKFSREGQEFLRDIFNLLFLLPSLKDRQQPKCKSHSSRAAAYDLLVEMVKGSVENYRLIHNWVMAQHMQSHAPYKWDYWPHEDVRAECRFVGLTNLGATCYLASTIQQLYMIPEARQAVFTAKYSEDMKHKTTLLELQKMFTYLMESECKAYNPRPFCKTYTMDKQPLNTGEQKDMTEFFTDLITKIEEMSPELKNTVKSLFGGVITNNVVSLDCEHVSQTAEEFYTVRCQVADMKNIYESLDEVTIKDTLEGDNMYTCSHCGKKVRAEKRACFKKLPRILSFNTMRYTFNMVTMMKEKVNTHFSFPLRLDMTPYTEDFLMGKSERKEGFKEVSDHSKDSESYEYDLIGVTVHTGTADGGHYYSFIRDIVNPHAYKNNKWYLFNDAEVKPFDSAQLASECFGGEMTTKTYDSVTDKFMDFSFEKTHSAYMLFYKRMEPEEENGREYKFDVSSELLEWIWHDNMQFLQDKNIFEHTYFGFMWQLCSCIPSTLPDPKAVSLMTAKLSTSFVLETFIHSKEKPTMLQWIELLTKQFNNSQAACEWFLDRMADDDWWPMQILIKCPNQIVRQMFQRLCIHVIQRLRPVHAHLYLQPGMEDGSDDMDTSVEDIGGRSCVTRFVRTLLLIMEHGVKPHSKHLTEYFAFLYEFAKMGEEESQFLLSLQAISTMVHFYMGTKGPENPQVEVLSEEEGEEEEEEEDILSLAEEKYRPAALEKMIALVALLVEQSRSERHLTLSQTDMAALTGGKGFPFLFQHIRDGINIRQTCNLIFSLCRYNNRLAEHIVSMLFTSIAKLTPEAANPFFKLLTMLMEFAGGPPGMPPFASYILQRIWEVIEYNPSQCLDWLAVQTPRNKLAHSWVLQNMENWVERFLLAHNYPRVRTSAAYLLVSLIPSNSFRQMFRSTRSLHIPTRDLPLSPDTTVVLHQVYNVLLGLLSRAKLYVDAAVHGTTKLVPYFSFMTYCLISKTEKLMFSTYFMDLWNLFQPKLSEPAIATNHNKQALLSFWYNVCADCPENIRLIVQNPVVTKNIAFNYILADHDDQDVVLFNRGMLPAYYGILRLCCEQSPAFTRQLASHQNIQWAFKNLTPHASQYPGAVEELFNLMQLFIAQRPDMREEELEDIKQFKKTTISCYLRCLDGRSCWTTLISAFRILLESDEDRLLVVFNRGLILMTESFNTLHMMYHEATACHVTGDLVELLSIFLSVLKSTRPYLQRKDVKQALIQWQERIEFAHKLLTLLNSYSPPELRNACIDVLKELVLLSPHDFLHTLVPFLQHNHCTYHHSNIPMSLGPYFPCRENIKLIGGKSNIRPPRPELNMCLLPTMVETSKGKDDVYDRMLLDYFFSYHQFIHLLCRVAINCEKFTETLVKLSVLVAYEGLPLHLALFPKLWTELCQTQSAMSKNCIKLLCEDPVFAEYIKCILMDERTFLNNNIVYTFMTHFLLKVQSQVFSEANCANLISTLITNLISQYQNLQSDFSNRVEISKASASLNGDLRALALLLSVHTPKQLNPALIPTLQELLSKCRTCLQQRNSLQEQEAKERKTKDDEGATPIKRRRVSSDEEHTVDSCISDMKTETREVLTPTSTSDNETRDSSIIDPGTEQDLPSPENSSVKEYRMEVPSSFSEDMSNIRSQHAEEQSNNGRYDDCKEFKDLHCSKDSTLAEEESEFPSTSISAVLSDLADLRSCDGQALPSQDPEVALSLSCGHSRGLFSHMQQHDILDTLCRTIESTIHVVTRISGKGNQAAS

O=C(CCl)N1CCCN(C(=O)c2ccc(Cl)cc2)CC1
inactive: USP34 -0.425 | USP36 0.0741 | USP38 -0.22 | USP39 -0.317 | USP4 -0.259
